ANO1 block = TMEM16A chloride channel inhibitors, primary screen, cell-based, HTS. HEK293 TMEM16A/YFP iodide influx fluorescence, ionomycin. Anoctamin-1 (Mus musculus), Q8BHY3. 310,000 tested, 1.2% active. normalized B-score (activity score, 25-100; higher = stronger inhibition) at 10 µM;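 active = ratio plate-corrected score three or more library SD toward inhibition, starting fluorescence score within five deviations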;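 note: score derived from kinetic fluorescence span divided by baseline fluorescence per well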
TLR9-MyD88 inh = inhibitors of TLR9-MyD88 association in cells, primary screen, cell-based, CHO, BLA complementation, fluorescence | CCF4 FRET ratio | inhibition, % at 4.98 µM | 340,000 tested, 0.21% active | AID 504734, 2011;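 active = inhibition above the mean over all tested compounds plus 3 SD, cut at about 21% in these data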;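 note: 0% = DMSO only wells and 100% = clavulanate BLA inhibitor control wells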
TLR4-MyD88 BLA = inhibitors of TLR4-MyD88 association in cells, primary screen, cell-based, HeLa CL3-4, BLA complementation, FRET ratio | 200,000 tested, 0.18% active | inhibition, % at 8.4 µM | HeLa CL3-4 TLR4/MyD88 BLA complementation | AID 861, 2007 | Toll-like receptor 4 (Homo sapiens) + Myeloid differentiation primary response protein …; in the data active = inhibition above about 25%;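 note: 0% = vehicle and 100% = reference inhibitor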
ANO1 activ = TMEM16A chloride channel activators or potentiators, primary screen, cell-based, HTS | Anoctamin-1 (Mus musculus), Q8BHY3 | HEK293 TMEM16A/YFP-H148Q/I152L, iodide quench fluorescence; stronger effect = lower value | B-score at 10 µM | 340,000 tested, 0.3% active | AID 623877, 2012;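 active = fluorescence-ratio B-score plate-corrected deviation score at least 3 library SD below zero, with starting fluorescence score within 5 deviations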;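 note: channel opened by trigger with iodide after compound preincubation; score built on the fluorescence ratio of max minus min over baseline; more negative score means more quench and so TMEM16A activation or potentiation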
GRK2 inh = compounds blocking aptamer binding on GRK2 – biochemical, human GRK2, bead flow cytometry, HTS, primary screen; Beta-adrenergic receptor kinase 1 (Homo sapiens), P25098; FAM-aptamer displacement from GRK2; inhibition of aptamer binding, % at 10 µM; 330,000 tested, 0.59% active; AID 488847, 2010;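 active = inhibition of aptamer binding above 40%, roughly 3 SD of noise, on plates passing a quality check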;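 note: median bead fluorescence of bound FAM aptamer so fluorescent compounds give negative values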
Target sequence (P25098 whole entry, looked up): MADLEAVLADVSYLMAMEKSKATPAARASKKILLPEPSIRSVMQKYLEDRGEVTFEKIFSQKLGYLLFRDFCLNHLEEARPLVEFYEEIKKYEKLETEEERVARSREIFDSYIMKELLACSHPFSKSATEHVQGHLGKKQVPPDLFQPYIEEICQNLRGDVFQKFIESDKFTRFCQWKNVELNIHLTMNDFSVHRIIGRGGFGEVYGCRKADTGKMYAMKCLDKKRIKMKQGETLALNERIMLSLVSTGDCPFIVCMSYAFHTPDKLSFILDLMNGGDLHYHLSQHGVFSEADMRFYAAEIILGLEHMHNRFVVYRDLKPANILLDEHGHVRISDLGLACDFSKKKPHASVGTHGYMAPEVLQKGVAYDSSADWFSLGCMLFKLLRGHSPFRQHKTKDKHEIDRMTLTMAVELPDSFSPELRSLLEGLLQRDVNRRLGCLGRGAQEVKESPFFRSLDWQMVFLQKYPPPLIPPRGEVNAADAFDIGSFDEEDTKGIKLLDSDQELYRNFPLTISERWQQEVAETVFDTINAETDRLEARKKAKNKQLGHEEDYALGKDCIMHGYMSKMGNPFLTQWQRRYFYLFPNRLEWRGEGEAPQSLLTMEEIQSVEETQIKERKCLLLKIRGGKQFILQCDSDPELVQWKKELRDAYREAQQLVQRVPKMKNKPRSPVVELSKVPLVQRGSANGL
NOD2 RIPK2 PPI = NOD2-RIPK2 binding disruptors in cells, primary screen, fluorescence, CHO cells, BLA complementation | Receptor-interacting serine/threonine-protein kinase 2 (Homo sapiens), O43353 | CCF4 ratio | inhibition, % at 4.98 µM | 360,000 tested, 0.38% active; in the data active = inhibition above about 21%;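 note: 0% = vehicle only and 100% = reference blocker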
TLR4 MyD88 cnf = TLR4-MyD88 association inhibitors, retest, confirmation, cell-based, HeLa CL3-4, BLA complementation, FRET ratio. shares compounds with TLR4-MyD88 BLA. inhibition, % at 8.4 µM. CCF4 FRET ratio. AID 941, 2007. 350 tested, 50% active;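 active = mean inhibition across three repeat runs above about 25% carried over from the earlier screen, limit read from the data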;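 note: plate controls were DMSO only for no effect and clavulanic acid blocking BLA at full dose for full effect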
BLA inh HeLa = inhibits beta-lactamase activity, counter-screen to TLR4-MyD88 binding inhibitors | inhibition, % at 8.4 µM | HeLa BLA reporter, CCF4 FRET ratio | 350 tested, 63% active | shares compounds with TLR4-MyD88 BLA;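 active = mean inhibition over three repeats above about 26% taken from the earlier screen, limit read from the data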;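 note: HeLa cells stably expressing beta-lactamase reporter as counterscreen for TLR4-MyD88 inhibitors; 0% = DMSO and 100% = clavulanic acid full inhibition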
GRK2 CP1 = GRK2 aptamer-displacing inhibitors, retest, confirmation, biochemical, cherry pick 1, bead flow cytometry | shares compounds with GRK2 inh | bead-bound GRK2, FAM-aptamer displacement | aptamer displacement, % at 10 µM | 2,000 tested, 4% active | AID 504451, 2011;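 active = aptamer displacement above 40%, near three times the noise of non-fluorescent compounds, on plates passing quality checks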;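 note: negative values mostly reflect intrinsic compound fluorescence rather than true enhancement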
FAM quench CP1 = aptamer fluorescence quenching in GRK2 counter-screen; shares compounds with GRK2 inh; 2,000 tested, under 10 active; fluorescence response (% of DMSO), % at 10 µM; Carboxyfluorescein RNA aptamer on beads, flow cytometry quenching; stronger effect = lower value; AID 504580;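 active = compounds that quench the bead-bound fluorescent RNA probe, cutting fluorescence to under half of the solvent control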;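 note: counterscreen run without GRK2 so only probe quenching by compound is measured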
TLR9-MyD88 conf = TLR9-MyD88 association inhibitors, retest, confirmation, cell-based, CHO, BLA complementation, fluorescence, triplicate | shares compounds with TLR9-MyD88 inh | 680 tested, 51% active | inhibition, % at 4.98 µM | CCF4 FRET ratio;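 active = mean inhibition across three repeats above about 21% taken from the earlier screen, limit read from the data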;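 note: blue over green emission ratio reports constitutive TLR9 MyD88 association via BLA complementation; 0% = DMSO vehicle wells and 100% = clavulanate BLA inhibitor wells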
BLA counter-1 = beta-lactamase reporter inhibitors in CHO cells, artefact control for TLR9-MyD88 binding inhibitor project, cell-based, fluorescence | shares compounds with TLR9-MyD88 inh | CHO-BLA cells, CCF4 FRET ratio, BLA reporter | inhibition, % at 4.98 µM | 680 tested, 7% active;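 active = mean inhibition above a 50% cutoff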;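 note: counterscreen of TLR9-MyD88 hits on CMV-driven BLA in CHO-K1 cells; 0% = DMSO alone and 100% = clavulanate blocking BLA; higher means less blue over green ratio so more BLA blockade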
TLR9 CHO tox = CHO cell viability loss – luminescence, single concentration, cytotoxicity control for TLR9-MyD88 binding inhibitor project; shares compounds with TLR9-MyD88 inh; TLR9-MyD88 CHO cells cytotoxicity; inhibition, % at 4.98 µM; 680 tested, 39% active; AID 588336, 2011; in the data active = inhibition above about 11%
NOD2-RIPK2 conf = NOD2-RIPK2 binding disruptors, retest, confirmation, fluorescence, CHO cells, BLA complementation, triplicate. shares compounds with NOD2 RIPK2 PPI. CCF4 FRET. inhibition, % at 4.98 µM. 1,200 tested, 70% active. AID 624370, 2012;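 active = mean inhibition across replicates above a set limit taken from the earlier primary screen, cut at about 21% in these data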;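 note: 0% = DMSO-only wells and the high end = clavulanate BLA-blocked wells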
BLA counter-2 = hits BLA reporter in NOD2-RIPK2 inhibitor counterscreen. 1,200 tested, 57% active. AID 624371. shares compounds with NOD2 RIPK2 PPI. inhibition, % at 4.98 µM. CHO BLA reporter, CCF4 FRET ratio;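 active = mean inhibition above the low-control mean inhibition plus three low-control SD, cut at about 11% in these data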;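 note: 0% = DMSO only wells and 100% = clavulanate high control wells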
* marks the source's active call; other numbers are inactive results; i = inactive; . = no result given. Rows were chosen to be rich in hits. Some 2.2% of all compounds tested hit in one or more screens of this group.

SMILES | ANO1 block | TLR9-MyD88 inh | TLR4-MyD88 BLA | ANO1 activ | GRK2 inh | NOD2 RIPK2 PPI | TLR4 MyD88 cnf | BLA inh HeLa | TLR9-MyD88 conf | BLA counter-1 | TLR9 CHO tox | NOD2-RIPK2 conf | BLA counter-2 | others
Cc1ccc(S(=O)(=O)N[C@H](C(=O)Oc2ccc3c(C(F)(F)F)cc(=O)oc3c2)c2ccccc2)cc1 | i | 55* | 32* | i | 1 | 58* | 43* | 56* | 33* | 40 | -1 | . | .
O=C(NCc1ccco1)C1CCCN1C(=O)NCc1ccccc1 (stereo unspecified) | i | -6 | 9 | i | 0 | -13 | . | . | . | . | . | . | . | GRK2 CP1=1;FAM quench CP1=97
CCc1ccc(/C(C)=N\Nc2ccc([N+](=O)[O-])cc2)cc1 | i | 31* | 32* | i | 0 | 30* | 32* | 55* | 23* | 22 | -4 | 41* | 46*
COc1ccc(NC(=O)CN2CCN(c3ccc(F)cc3)CC2)cc1 | i | -13 | . | i | 3 | -5 | . | . | . | . | . | . | .
C/C(=N\Nc1ccc([N+](=O)[O-])cc1)c1ccco1 | i | 30* | 29* | i | 0 | 25* | 27* | 42* | 14 | 17 | 1 | 36* | 41*
Cc1ccc(C(=O)Nc2cccc(C(F)(F)F)c2)cc1NC(=O)c1csc(-c2ccncc2)n1 | i | 5 | . | i | 0 | -4 | . | . | . | . | . | . | . | GRK2 CP1=2;FAM quench CP1=96
Cc1c(Cc2ccccc2)c(=O)oc2c(C)c(OCc3nn[nH]n3)ccc12 | i | -6 | -2 | i | 0 | -5 | . | . | . | . | . | . | .
CCN(C(=O)COC(=O)c1cc(-c2ccc3cc(OC)ccc3c2)nc2ccccc12)C1CCS(=O)(=O)C1 (stereo unspecified) | i | . | 1 | . | 2 | . | . | . | . | . | . | . | .
O=[N+]([O-])c1ccc(N/N=C\c2cccn2-c2ccccc2)nc1 | i | 34* | 41* | i | 1 | 46* | 40* | 62* | -14 | 29 | 9 | 52* | 54*

Source: PubChem BioAssay
